# Data reported in PubChem BioAssay (NCATS).
# Records with an inconclusive call do not appear. Unmarked numbers belong to inactive results. Calls of active or inactive are those of the source. The call rests on the fitted dose curve; in most records, active means well fitted inhibition curve with a large enough effect; inconclusive means small, poorly fitted or top-dose-only effect; inactive means flat fitted curve, though single readings scatter.
# Key:
# [1] = test system: CRL-7250; test: Cytotoxic Profiling of Annotated Libraries Using Quantitative High-Throughput Screening (AID 1296008); details: Five cell lines viability, CellTiter-Glo ATP luminescence, 48-72 h; max response: hits give low values; on max response: on the % scale 0 is the no-effect control and ±100 the full control effect
# Summary of the method: (§1)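 Cytotoxicity was measured as CellTiter-Glo ATP luminescence, read after 10 min at room temperature. Compound treatment of the cells lasted 48 or 72 hr at 37 degrees Celsius in a qHTS format.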
# [2] = test system: NIH3T3; test: as above; details: Five cell lines viability, CellTiter-Glo ATP luminescence, 48-72 h; max response: hits give low values
# Summary of the method: as §1
# [3] = test system: KB-3-1; test: as above; details: Five cell lines viability, CellTiter-Glo ATP luminescence, 48-72 h; max response: hits give low values
# Summary of the method: as §1
# [4] = test system: HEK293T; test: qHTS assay to identify novel small-molecules to repurpose for Merkel cell carcinoma treatment (AID 1296009); details: MCC and control cell lines, CellTiter-Glo viability, 72 h
# Summary of the method: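 After compound transfer in DMSO, plates were kept 72 hr at 37 degree celsius. Luminescent ATP signal from CellTiter-Glo served as viability measure, normalized against DMSO and no-cell controls.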
# [5] = test system: HEK293; test: Cytotoxic Profiling of Annotated Libraries Using Quantitative High-Throughput Screening (AID 1296008); details: Five cell lines viability, CellTiter-Glo ATP luminescence, 48-72 h; max response: hits give low values; on max response: on the % scale 0 is the no-effect control and ±100 the full control effect
# Summary of the method: as §1
# [6] = test system: HaCat; test: as above; details: Five cell lines viability, CellTiter-Glo ATP luminescence, 48-72 h; max response: hits give low values
# Summary of the method: as §1
# Further: nearly all actives have a fitted effect of over 60% in size.
# Potency means the concentration at half of the fitted maximal effect.
smiles,measurement,setting,value
O=C(Cc1c(F)cccc1F)Nc1cc(OCc2ccc(Cl)cc2)ccn1,max response,[1],3.56%
same,max response,[2],-10.7%
CC(C)n1nc(C#Cc2ccccc2)c2c(N)ncnc21,Potency,[1],16.4 µM (active)
same,Potency,[2],11.6 µM (active)
COc1ccc(S(=O)(=O)N2CCC[C@H]2C(=O)Nc2cc(C)cc(C)c2)cc1,max response,[1],2.15%
same,outcome,[3],inactive
same,max response,[2],0.512%
Cc1cc(F)ccc1[C@H]1C[C@@H](N2CCN3C(=O)CC[C@H]3C2)CCN1C(=O)N(C)[C@H](C)c1cc(C(F)(F)F)cc(C(F)(F)F)c1,max response,[1],2.7%
same,outcome,[2],inactive
CC(C)c1cc(-c2ccc(F)c3ccccc23)nc(N)n1,max response,[1],2.23%
same,max response,[3],-2.32%
same,outcome,[2],inactive
C/C=C(/C)C(=O)O[C@@H]1C[C@@H](OC(=O)CC(C)C)C2(C)C3C(=O)C=C(C)C2C3C1(C)C (stereo partly drawn),max response,[1],0.438%
same,max response,[3],5.54%
same,max response,[2],-2.22%
CCN1CCC[C@@H]1CNC(=O)c1ccc2c(c1)NC(=O)c1cccc(C)c1S2,max response,[1],2.08%
same,outcome,[3],inactive
same,outcome,[2],inactive
O=C1C[C@]23C=CCN4CCC5c6cc7c(cc6N1[C@@]5(CC2)C43)OCO7 (stereo partly drawn),max response,[1],-12%
same,max response,[2],-4.65%
O=C(NCCN1CCC(n2c(=O)[nH]c3ccccc32)CC1)c1cc2cc(F)ccc2[nH]1,max response,[1],4.31%
same,max response,[3],1.32%
same,outcome,[2],inactive
CCOc1cn(-c2ccc(F)cc2C)nc1C(=O)Nc1ccc(Oc2ccnc3cc(OC)c(OC)cc23)c(F)c1,max response,[1],-25.1%
same,max response,[3],5.26%
same,Potency,[2],5.8 µM (active)
NC(=O)N1CCC(CC(=O)N2CCC(C3c4ncc(Br)cc4CCc4cc(Cl)cc(Br)c43)CC2)CC1 (stereo not drawn),max response,[1],-10.9%
same,max response,[2],2.37%
CC1(C)SCCN(S(=O)(=O)c2ccc(Oc3ccncc3)cc2)[C@H]1C(=O)NO,max response,[1],-1.93%
same,max response,[3],-10.1%
same,max response,[2],2.44%
CN(CC1COCCO1)S(=O)(=O)Nc1ccc2ccc3ncc(-c4cnn(C)c4)cc3c(=O)c2c1 (stereo not drawn),Potency,[1],5.8 µM (active)
same,Potency,[2],3.26 µM (active)
same,Potency,[4],6.51 µM (active)
CC1(C)CCCC2(C)C1C(=O)C=C(C(=O)O)C2(O)C(=O)O (stereo not drawn),max response,[1],-16%
same,max response,[2],-3.77%
N#Cc1ccc2ncnc(NCCc3ccccc3)c2c1,Potency,[5],18.4 µM (active)
CC1(CO)CC2C(O)C3=C(CC(C)(O)C2C1)C(=O)OC3 (stereo not drawn),max response,[1],-1.99%
same,max response,[3],9.13%
same,max response,[2],1.99%
CO[C@@H]1CC(OC2CCC3(C)C(CCC45CCC(C6=CC(=O)OC6)C(C)(CCC43)C5=O)C2)O[C@H](C)[C@@H]1O[C@@H]1O[C@H](CO[C@@H]2O[C@H](CO)[C@@H](O)[C@H](O)[C@H]2O)[C@@H](O)[C@H](O)[C@H]1O (stereo partly drawn),Potency,[1],2.46 µM (active)
same,Potency,[3],3.48 µM (active)
same,max response,[2],-1.96%
CCCc1cc(C)[nH]c(=O)c1CNC(=O)c1cc(-c2ccnc(N3CCN(C)CC3)c2)cc2c1cnn2C(C)C,Potency,[5],8.2 µM (active)
CCN1CCN(Cc2ccc(NC(=O)c3ccc(C)c(Oc4ccnc5[nH]ccc45)c3)cc2C(F)(F)F)CC1,Potency,[5],9.04 µM (active)
C/C=C(/C)C(=O)O[C@H]1[C@H](OC(=O)/C(C)=C\C)[C@@]23C(CC1(C)C)[C@]1(CCC4[C@@]5(C)CC[C@H](O[C@@H]6O[C@H](C(=O)O)[C@@H](O)[C@H](O[C@@H]7O[C@H](CO)[C@H](O)[C@H](O)[C@H]7O[C@@H]7O[C@@H](C)[C@H](O)[C@@H](O)[C@H]7O[C@@H]7OC[C@@H](O)[C@H](O)[C@H]7O)[C@H]6O[C@@H]6O[C@H](CO)[C@H](O)[C@H](O)[C@H]6O)C(C)(C)C5CC[C@@]4(C)[C@]1(C)C[C@H]2O)O[C@H]3O (stereo partly drawn),Potency,[5],1.74 µM (active)
C/C=C/C=C/C=C/C(=O)O[C@@H]1C=C2COC(=O)[C@]2(O)[C@@]2(C)CCCC(C)(C)[C@H]12,max response,[1],-25.9%
same,max response,[3],-0.753%
same,max response,[2],-4.92%
CCN1CCN(Cc2ccc(C(=O)Nc3ccc(C)c(Oc4ccc5c(c4)CC(=O)N5)c3)cc2C(F)(F)F)CC1,Potency,[5],13 µM (active)
N#CSc1cc(SC#N)c(N)nc1N,Potency,[5],3.1 µM (active)
same,max response,[6],-25%
COc1cc(-n2cnc3cc(-c4ccc(Cl)cc4)sc3c2=O)ccc1OCCN1CCCC1,Potency,[5],10.3 µM (active)
